PfM18AAP inh – PfM18AAP enzyme inhibition; inhibition, % at 7.35 µM; AID 1822; recombinant PfM18AAP, H-Glu-NHMec fluorogenic cleavage; 1.2% of 290,000 active;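 active means inhibition above the campaign mean inhibition over all tested compounds plus 3 SD, cut at about 28% in these data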
ALR inh – blocks human ALR sulfhydryl oxidase activity. inhibition, % (no concentration beside the values). AID 485317. purified ALR, DTT oxidation, H2O2 HRP-luminol luminescence. 3.8% of 290,000 active;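 active means mean replicate inhibition above about 79%, with every replicate also reaching it, limit read from the data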
Target sequence (P55789 whole entry, looked up): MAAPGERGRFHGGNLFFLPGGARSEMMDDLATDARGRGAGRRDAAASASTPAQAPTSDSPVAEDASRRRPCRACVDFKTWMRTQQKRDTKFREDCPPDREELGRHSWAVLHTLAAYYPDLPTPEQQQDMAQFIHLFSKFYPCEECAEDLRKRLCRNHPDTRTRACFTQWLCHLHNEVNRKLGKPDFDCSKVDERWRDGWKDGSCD
Mot1-301 SUMO – inhibitors of SUMOylation pathway: yeast Mot1-301 growth rescue. S. cerevisiae Mot1-301 growth rescue, ATP luminescence, 38.5C; percent above DMSO median, 100 means doubled. 1% of 320,000 active. growth rescue, % at 18.8 µM;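 active means every valid replicate shows activation above 250% relative to neutral control wells; inactive means the rest, any valid replicate at or below 250%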
HIF activator – HIF pathway transcriptional activation; U2OS HRE-luciferase reporter, luminescence; normalized: DMSO 0%, desferrioxamine 100%; activation, % at 7.5 µM (by protocol); 0.32% of 300,000 active; AID 1910;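 active means mean activation of at least 10% of the iron chelator positive control signal, with at least half of replicates also reaching 10%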
Hits are given with their value. In the library only some 5.3% were active in any assay of this set; here they are far more common.

Screening O=C(CCN1CCN(c2ccccc2)CC1)NNC(=O)c1cccc2ccccc12 returned PfM18AAP inh inactive, ALR inh 99.0, Mot1-301 SUMO inactive and HIF activator inactive.
`COc1cc(-c2nc3ccccn3c2N)ccc1O` gave PfM18AAP inh inactive, Mot1-301 SUMO inactive and HIF activator inactive.
Screening COc1ccc2nc(N3CCCC3)[nH]c2c1 returned PfM18AAP inh inactive, ALR inh 96, Mot1-301 SUMO inactive and HIF activator inactive.
`COc1ccccc1C(CNC(=O)c1ccc(NS(=O)(=O)c2ccc3c(c2)OCCO3)cc1)N(C)C` (configuration not stated) gave ALR inh inactive, Mot1-301 SUMO inactive and HIF activator inactive.
`CCOC(=O)c1c(-c2ccc(-c3ccccc3)cc2)csc1NC(=O)C1C2CCC(O2)C1C(=O)O` (configuration not stated) gave PfM18AAP inh inactive, ALR inh 96, Mot1-301 SUMO inactive and HIF activator inactive.
`O=C(O)c1ccc(-c2ccccc2)[nH]1` gave PfM18AAP inh inactive, ALR inh inactive, Mot1-301 SUMO inactive and HIF activator inactive.
For CCOC(=O)c1c(-c2ccc(C)cc2)csc1NC(=O)CCSc1nnc2ccccn12 the results were PfM18AAP inh inactive, ALR inh inactive, Mot1-301 SUMO inactive and HIF activator inactive.
Screening COc1cccc(N2CCN(C(=O)c3cc(-c4ccccc4)nc4c3cnn4C(C)C)CC2)c1 returned ALR inh inactive and Mot1-301 SUMO inactive.
CCc1ccc(-c2nc(CS(=O)CC(=O)NCc3ccccc3)c(C)o2)cc1 (configuration not stated) was read as PfM18AAP inh inactive, ALR inh 99, Mot1-301 SUMO inactive and HIF activator inactive.
`CC(C)NS(=O)(=O)c1ccc2c3c(cccc13)CC2` gave PfM18AAP inh inactive, ALR inh inactive, Mot1-301 SUMO inactive and HIF activator inactive.
For COc1ccc(-c2csc(N)n2)cc1F the results were PfM18AAP inh inactive, ALR inh 96, Mot1-301 SUMO inactive and HIF activator inactive.
COc1ccccc1N1CCN(/N=C/c2ccc(O)c(O)c2)CC1 was read as PfM18AAP inh 62.9, ALR inh 99.6, Mot1-301 SUMO inactive and HIF activator inactive.
For O=c1[nH]ccc2c([N+](=O)[O-])cccc12 the results were PfM18AAP inh inactive, ALR inh inactive, Mot1-301 SUMO inactive and HIF activator inactive.
Screening O=C(NC1CCCCC1)C(c1ccccc1F)N(Cc1ccco1)C(=O)c1ccccn1 (configuration not stated) returned PfM18AAP inh inactive, ALR inh inactive, Mot1-301 SUMO 310 and HIF activator inactive.
`Cc1cc(SCC(=O)NC(=O)NCc2ccco2)nc2ccccc12` gave PfM18AAP inh inactive, ALR inh 98, Mot1-301 SUMO inactive and HIF activator inactive.
`CN1C(=O)CC(N2CCN(c3ccccc3)CC2)C1=O` (configuration not stated) gave PfM18AAP inh inactive, ALR inh 94, Mot1-301 SUMO inactive and HIF activator inactive.
Cc1cc(Cl)ccc1OCC(=O)NNC(=O)CCOc1ccccc1 was read as Mot1-301 SUMO inactive.
`CC(=O)NCCC(=O)N(C)CC1CCN(CCc2cccc(C(F)(F)F)c2)CC1` gave PfM18AAP inh inactive, ALR inh inactive, Mot1-301 SUMO inactive and HIF activator inactive.
For CCOC(=O)C1CCN(c2c(NCCN(CC)c3ccccc3)c(=O)c2=O)CC1 the results were PfM18AAP inh inactive, ALR inh 98, Mot1-301 SUMO inactive and HIF activator inactive.
`Cc1cnc(NC(=O)CSc2ccccc2)s1` gave PfM18AAP inh inactive, ALR inh inactive, Mot1-301 SUMO inactive and HIF activator inactive.
`Cc1cc(C)c(C)c(S(=O)(=O)N2C(=S)NC(=O)C2CC(C)C)c1C` (configuration not stated) gave PfM18AAP inh inactive, Mot1-301 SUMO inactive and HIF activator inactive.
O=C(NNC(=O)c1ccccc1F)c1cccc(-n2cccc2)c1 was read as ALR inh inactive, Mot1-301 SUMO inactive and HIF activator inactive.
Screening Cc1[nH]n(-c2ccccc2)c(=O)c1N=Nc1cccc([N+](=O)[O-])c1 returned PfM18AAP inh inactive, ALR inh inactive, Mot1-301 SUMO inactive and HIF activator inactive.
Screening CCCCCCSc1ccc([C@H]2N[C@@](C)(C(=O)OC)[C@H]3C(=O)N(C)C(=O)[C@@H]23)cc1 returned ALR inh inactive, Mot1-301 SUMO inactive and HIF activator inactive.
O=C(NCCCNC(=O)c1c(Cl)cccc1Cl)c1c(Cl)cccc1Cl was read as ALR inh inactive, Mot1-301 SUMO inactive and HIF activator inactive.
COc1ccccc1NC(=O)c1ccc(N)cc1 was read as PfM18AAP inh inactive, ALR inh inactive, Mot1-301 SUMO inactive and HIF activator inactive.
For O=C(c1ccc(Cl)c(S(=O)(=O)NCc2ccco2)c1)N1CCN(c2ccc(F)cc2)CC1 the results were PfM18AAP inh inactive, ALR inh inactive, Mot1-301 SUMO inactive and HIF activator inactive.
